# This excerpt belongs to a sample that is enriched for hits.
# KDM5B inhibitor: Primary screen for KDM5B Histone Demethylases FDH-coupled qHTS; Lysine-specific demethylase 5B (Homo sapiens), Q9UGL1; KDM5B demethylase, FDH-coupled NADH fluorescence (FDH is formaldehyde dehydrogenase); Potency, µM (series often up to 57.7 µM), usual class: inhibitors; 2.6% of 220,000 active; AID 1347165, 2019; active = well fitted inhibition curve with a large enough effect; note: nearly all actives have a fitted effect of over 70% in size
# Target sequence (Q9UGL1 whole entry, looked up): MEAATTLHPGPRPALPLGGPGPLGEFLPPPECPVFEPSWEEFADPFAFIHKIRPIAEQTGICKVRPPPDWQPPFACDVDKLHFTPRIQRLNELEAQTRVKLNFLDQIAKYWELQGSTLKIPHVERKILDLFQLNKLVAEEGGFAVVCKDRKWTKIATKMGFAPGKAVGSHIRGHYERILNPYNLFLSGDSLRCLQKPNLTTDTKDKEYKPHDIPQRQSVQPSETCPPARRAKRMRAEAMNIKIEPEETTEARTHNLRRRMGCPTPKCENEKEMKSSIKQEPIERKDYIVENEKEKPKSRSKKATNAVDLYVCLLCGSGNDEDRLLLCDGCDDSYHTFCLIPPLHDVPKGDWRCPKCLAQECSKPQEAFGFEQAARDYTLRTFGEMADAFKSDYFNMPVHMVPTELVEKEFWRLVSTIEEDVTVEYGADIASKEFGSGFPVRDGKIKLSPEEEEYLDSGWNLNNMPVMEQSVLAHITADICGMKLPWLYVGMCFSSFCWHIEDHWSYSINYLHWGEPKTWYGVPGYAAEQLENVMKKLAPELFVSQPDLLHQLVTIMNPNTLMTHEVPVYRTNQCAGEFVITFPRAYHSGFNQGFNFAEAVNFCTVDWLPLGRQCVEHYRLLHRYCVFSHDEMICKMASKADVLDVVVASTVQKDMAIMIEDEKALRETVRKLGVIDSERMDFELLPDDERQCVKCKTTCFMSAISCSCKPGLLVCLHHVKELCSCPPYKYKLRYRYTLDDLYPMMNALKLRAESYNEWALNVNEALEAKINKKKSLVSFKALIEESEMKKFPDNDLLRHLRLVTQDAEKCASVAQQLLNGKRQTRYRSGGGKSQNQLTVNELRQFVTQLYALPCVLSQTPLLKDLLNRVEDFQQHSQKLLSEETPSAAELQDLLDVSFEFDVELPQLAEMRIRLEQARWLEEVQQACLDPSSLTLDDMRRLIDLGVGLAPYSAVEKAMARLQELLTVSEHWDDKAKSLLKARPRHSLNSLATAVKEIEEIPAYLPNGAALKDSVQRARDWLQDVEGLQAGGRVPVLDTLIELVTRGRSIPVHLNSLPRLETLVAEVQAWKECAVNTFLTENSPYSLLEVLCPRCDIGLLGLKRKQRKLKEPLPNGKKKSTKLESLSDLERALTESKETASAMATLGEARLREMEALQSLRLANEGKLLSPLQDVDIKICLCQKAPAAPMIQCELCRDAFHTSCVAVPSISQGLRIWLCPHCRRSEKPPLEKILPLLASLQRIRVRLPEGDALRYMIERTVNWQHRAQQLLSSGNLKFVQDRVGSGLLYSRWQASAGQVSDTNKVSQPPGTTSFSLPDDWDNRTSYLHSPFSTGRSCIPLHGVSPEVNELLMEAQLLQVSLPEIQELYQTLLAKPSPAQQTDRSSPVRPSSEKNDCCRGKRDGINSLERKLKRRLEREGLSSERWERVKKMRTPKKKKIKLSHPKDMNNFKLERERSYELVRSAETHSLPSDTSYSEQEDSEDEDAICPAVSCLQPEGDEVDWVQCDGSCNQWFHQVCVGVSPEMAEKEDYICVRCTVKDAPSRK
#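 Measured: NADH fluorescence change, 30 min, RT. System: KDM5BΔAP 200 nM final, H3K4me3 peptide, α-KG, Fe(II), ascorbate, NAD⁺ plus FDH, pH 7.5 HEPES. Compounds: titrated, 10 min pre-incubation with enzyme.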
# A number is an active result; – = inactive.
SMILES,KDM5B inhibitor
COc1ccccc1C(=O)Oc1ccc(NC(=O)Cc2nn(C)c(=O)c3ccccc23)cc1,–
O=C(CCC1CCCC1)Nc1ccc2ccccc2c1,–
Cc1cccc(CSCC(=O)N(C)C)c1,–
CC(=O)N1Cc2ccccc2OC2(CCN(C(=O)c3ccnc(N)c3)CC2)C1,79µM
CCOCCCNC(=O)c1cc(C2CC2)nc2ccccc12,–
CC(C)C[C@@H]1N[C@H](C(=O)N2CCC(NC(=O)c3ccccc3)CC2)Cc2c[nH]c3cccc1c23,–
CC(C)C[C@@H]1N[C@H](C(=O)NCC2CC2)Cc2cn(Cc3ccncc3)c3cccc1c23,–
CCCN1CCN(C(=O)c2cccc(C(F)(F)F)c2)CC1,–
O=C(Cc1ccc(F)cc1)NCc1nnc2c(-c3nc(C4CC4)no3)cccn12,32µM
Cc1cccc(-n2nc(C)c(CCC(=O)N3CCSCC3)c2Oc2ccccc2C)c1,–
CN(C(=O)c1ccc(NC(=O)C2CC2)cc1)C1CCCCC1,–
Clc1ccc(OCc2ccc(-c3nc(-c4ccc(Br)o4)no3)o2)cc1,–
CCN1CCN(C(=O)C2CCCN(Cc3cccnc3)CCC(=O)NCC2)CC1 (stereo not given),–
CCOc1cc(Br)c(C2C(C#N)=C(N)Oc3c2ccc2ccccc32)cc1OC (stereo not given),–
Cc1ccc(CNCC(=O)O)cc1,–
COc1ccc(NC(=O)C(Sc2nnc(-c3ccco3)n2N)c2ccccc2)cc1Cl (stereo not given),–
c1cc(CNCCN2CCCC2)cs1,–
CN(C)Cc1ccc2c(c1)c(OC(C)(C)C(=O)NCCN1CCOCC1)nn2Cc1ccccc1,22µM
CC(=O)c1ccc(C(=O)OC(C)C(=O)c2ccc(C)cc2)s1 (stereo not given),–
Cc1nc(-c2ccc(Cl)cc2)sc1C(=O)N1CCN(Cc2ccc(C#N)cc2)CC1,–
O=C1CCN(Cc2ccncc2)CCCC(C(=O)NCCCN2CCCc3ccccc32)CCN1 (stereo not given),14µM
COc1ccc(-c2noc([C@@H]3CCCN3C(=O)c3ccncc3)n2)cc1OC,–
Cc1noc([C@@H](C)NC(=O)NC2(c3ccccc3)CCOCC2)c1C(=O)O,–
COc1ccccc1CNC(=O)CCC1CCN(S(=O)(=O)c2ccccc2)CC1,–
Cc1nc2cc(NC(=O)c3ccc(C(C)C)cc3)ccc2o1,–
SMILES,KDM5B inhibitor
O=C(CSc1n[nH]c(-c2ccc(Br)cc2)n1)c1cc(F)ccc1F,–
N#Cc1ccc(/C=N/Nc2ccccc2Cl)cc1,–
Cc1cc(Br)ccc1NC(=O)CSc1nc2cc([N+](=O)[O-])ccc2o1,–
CCCNc1c(NS(=O)(=O)c2ccccc2Cl)c(=O)oc2ccccc12,–
O=C(COc1ccc2nc3n(c(=O)c2c1)CCC3)NC1CCCCCC1,–
C=CCO[C@@H]1CCN2C(=O)c3cc(-c4ccccc4F)ccc3NC(=O)[C@H]12,–
Cc1ccc(Cl)c(C(=O)N2CCC(=O)N(CC3CC3)C(C(C)C)C2)c1 (stereo not given),–
O=C(Cn1ccc2c(Br)cccc21)N1CCCC1,–
CCOC(=O)c1c(C)c(-c2ccccc2)n(CC(=O)NCCN(C)C)c1C,–
N#CCN(C(=O)c1ccc2c(c1)OCCCO2)C1CC1,–
Cc1cc(C(=O)C(C)Sc2nnnn2C2CCCC2)c(C)n1Cc1ccco1 (stereo not given),–
COCC(=O)N[C@H]1CCN2C(=O)c3cc(-c4ccc(F)cc4F)ccc3NC(=O)[C@@H]2C1,–
CCC(=O)Nc1ccc(-c2csc(NCCN(CC)CC)n2)cc1,–
CN(C)C(=O)c1cc(C(C)(C)C)nc2c1cnn2C,–
COCCNc1ncc(-c2ccc(O)cc2)c2c1OCC2,32µM
c1cc(-c2cc3c(ccn3Cc3ccncc3)c(N3CCOCC3)n2)c2cn[nH]c2c1,20µM
CCCNC(=O)N1CCC(Cc2nc(-c3ccccc3)n[nH]2)C1 (stereo not given),–
CCCNc1c(NC(=O)c2c(F)cccc2F)c(=O)oc2ccccc12,–
O=C(NC1CCCC1)C(=O)c1ccc2c(c1)CCC2,–
COc1ccc([S+](=O)([O-])c2nnn3c2nc(NC2CC2)c2ccccc23)cc1,89µM
CC1(COCC2CC2)COc2ccc(C(=O)Nc3ccccc3)cc2N1 (stereo not given),25µM
O=C1N[C@H](CC(=O)N2CCc3ccccc3C2)C(=O)Nc2ccccc21,–
COc1ccc(-c2ccnc3nc(CCc4ccc(OC)c(OC)c4)nn23)cc1,25.1µM
COCCn1ncc(N2CCC(NC(=O)C(C)c3ccccc3)CC2)cc1=O (stereo not given),–
CCN1CCN(c2nc(Nc3ccc(C)cc3)c3nccnc3n2)CC1,–
SMILES,KDM5B inhibitor
Cc1cc(Cl)c(Cl)cc1S(=O)(=O)Nc1ccccn1,–
O=C1NCc2cc(-c3cc4c(ccn4Cc4ccncc4)c(N4CCOCC4)n3)ccc21,32µM
O=C1Nc2ccc(-c3ccc4c(c3)OCO4)cc2C(=O)N2CC[C@H](NC(=O)N3CCOCC3)[C@@H]12,–
CC(=O)/C=C/c1c(C)oc2ccccc12,–
O=C(C1CCC1)N1CCCC(c2noc(COc3ccccc3)n2)C1 (stereo not given),–
CCCc1noc(-c2ccn3c(CNC(=O)c4ccc(CC)cc4)nnc3c2)n1,25.1µM
O=C(O)C1Oc2ccccc2O1,–
CCCn1nc(C(=O)Nc2nc3ccccc3s2)c2ccccc2c1=O,–
Nc1ncccc1CN1CCc2c(n(Cc3ccccc3)n(-c3ccccc3)c2=O)C1,–
CN(C)C[C@@H]1CN(c2ccccn2)C[C@H]1NC(=O)Cn1c(=O)oc2ccccc21,22.4µM
CCc1ccc(Cn2nccc2NC(=O)C2CCN(S(=O)(=O)c3ccccc3)CC2)cc1,–
COc1ccc(Cc2nc3nccc(-c4cccc(OC)c4)n3n2)cc1,20µM
COc1ccc(-c2noc(CSc3nnc(-c4ccco4)n3C3CCCCC3)n2)c(OC)c1,–
CCN(CC)C(=O)[C@@H]1C[C@@H](NC(=O)c2cc3c(s2)CCCC3)CN1C,–
Cc1ccc2nc(-c3ccc(F)cc3)c(CN3CCCC(C(N)=O)C3)cc2c1 (stereo not given),–
Clc1cc(N2CCCCC2)n2nccc2n1,–
CCOc1ccc(NC(=O)Cn2c(Nc3cc(C)cc(C)c3)nc(C)cc2=O)cc1,–
O=C(C1CCCN1c1nc2ncccc2o1)N1CCCC1 (stereo not given),39.8µM
OC1CCN(c2ccnc(N3CC[C@@H](c4ccc5c(c4)OCO5)[C@H](O)C3)n2)CC1,–
CC1(C)Cc2c(sc3c2c(=O)n(CCCO)c(=O)n3CC(=O)c2ccccc2)CO1,–
O=C(NCc1nnc2cc(-c3nc(C4CC4)no3)ccn12)C1CCCCC1,28µM
Cc1c(C)n(Cc2ccccn2)c2ncnc(NCc3ccccn3)c12,–
CCc1noc(-c2cccn3c(CNC(=O)c4cccc(C)c4)nnc23)n1,28.2µM

# Assay outcomes deposited in PubChem by National Center for Advancing Translational Sciences (NCATS).
